High-throughput results deposited in PubChem by National Center for Advancing Translational Sciences (NCATS).
Compounds with a hit are over-represented: about 6.1% of the library has one in this group of screens.
D1 antagonist: antagonists of human D1 dopamine receptor | AID 504652 | HEK293 TREx D1 cells, calcium flux, dopamine EC80; stronger effect = lower value | activity change, negative = inhibition, % at 10 µM | 360,000 tested, 3.2% active | P21728; in the data active = activity change below about -30%
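Inducible Hek293 Trex D1 cells (tetracycline, overnight, 30 C). Calcium dye 30–90 min RT. Antagonist mode: EC80 dopamine added after 180 s compound read.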
D1 potentiator: human D1 dopamine receptor positive modulation; P21728; HEK293 TREx D1 cells, calcium flux, dopamine EC20 potentiation; potentiation, % at 10 µM; 360,000 tested, 0.036% active; AID 504651; in the data active = potentiation above about 30%
DRD3 agonist: activates the human D3 dopamine receptor | P35462 | D3R DiscoveRx beta-arrestin cells, luminescence, 90 min | max activation, % | 410,000 tested, 0.58% active; in the data active = max activation above about 30%
Target sequence (P35462 whole entry, looked up): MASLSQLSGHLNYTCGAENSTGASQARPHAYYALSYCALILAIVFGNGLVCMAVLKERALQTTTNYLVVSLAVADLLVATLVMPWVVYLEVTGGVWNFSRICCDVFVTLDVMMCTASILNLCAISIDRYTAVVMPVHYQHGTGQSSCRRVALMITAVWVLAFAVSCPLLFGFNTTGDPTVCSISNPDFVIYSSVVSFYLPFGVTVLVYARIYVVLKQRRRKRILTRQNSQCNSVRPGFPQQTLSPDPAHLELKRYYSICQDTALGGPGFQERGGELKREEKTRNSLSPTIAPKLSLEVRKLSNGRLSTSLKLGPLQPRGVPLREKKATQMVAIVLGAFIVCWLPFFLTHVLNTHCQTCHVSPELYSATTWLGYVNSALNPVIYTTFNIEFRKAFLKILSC
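Agonist mode: compounds and dopamine controls were applied to plated cells for 90 min at 37 degrees C after an overnight attachment at 1500 cells/well. Luminescent read-out followed 30 - 60 minutes at room temperature with DiscoveRx detection reagent.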
D1 ag: agonists of human D1 dopamine receptor; P21728; HEK293 T-REx D1 cells, calcium flux, agonist mode; activation, % at 2 µM; 360,000 tested, 1% active; AID 504660; in the data active = activation above about 30%
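Tetracycline-induced HEK293 TREx D1 cells, force-coupled to calcium signalling, were dye-loaded with a no-wash calcium kit. Compound was pin-added after a 10 s baseline. Fluorescence was read kinetically at 1 cycle/s for 180 s, with calcium rises flagged as agonism.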
DRD3 antagonist: D3 dopamine receptor (human) antagonism; P35462; D3R cells, DiscoveRx beta-arrestin luminescence, antagonist mode; stronger effect = lower value; max response, negative = inhibition, %; 360,000 tested, 2.5% active; AID 652054; in the data active = max response below about -50%; inconclusive = no clear call, values can overlap the other calls
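Cells expressing the human receptor were seeded at 1500 cells/well, incubated overnight at 37 degrees C in 5% CO2, then exposed to library compounds with dopamine controls for 90 minutes at 37 degrees C before luminescent detection.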
Hits are given with their value; – = inactive; ? = inconclusive; · = not tested or not shown; ! = a repeat was not active.

SMILES | D1 antagonist | D1 potentiator | DRD3 agonist | D1 ag | DRD3 antagonist
Cc1ccc([N+](=O)[O-])cc1NC(=O)Nc1ccc(S(N)(=O)=O)cc1 | -79 | – | – | – | –
COc1ccccc1NC(=O)C1CCN(c2cnccn2)CC1 | – | – | – | – | ·
Cc1c(C#N)c(O)n(CCO)c(=O)c1N=Nc1ccc2c(c1)COC2=O | – | – | – | – | -59
COC(=O)c1ccc(CN2C(=O)NC3(CCC(C)CC3)C2=O)o1 (stereo unspecified) | – | – | – | – | -65
COc1cccc(C2CC(=O)Nc3cc4c(cc32)OCCO4)c1OC (stereo unspecified) | – | – | – | – | ·
CCCCOc1ccccc1CC1C(=O)Nc2ccc(Br)cc21 (stereo unspecified) | – | – | · | – | ·
CN(c1ccc(OCC(=O)OCC(=O)Nc2ccc(Br)cc2)cc1)S(=O)(=O)c1cccs1 | – | – | – | – | –
CCOC(=O)N1CCN(C(=O)CN(Cc2ccc(Cl)cc2)S(C)(=O)=O)CC1 | – | – | – | – | –
COc1ccccc1-c1nc(SCC(=O)Nc2ccc(C)c(C)c2)n[nH]1 | – | – | – | – | ·
Nc1ccccc1SC(CC(=O)c1ccccc1)c1cccc([N+](=O)[O-])c1 (stereo unspecified) | · | · | – | · | ?
COC(=O)C1=C(Cn2cnc3ccccc32)NC(=O)NC1c1cc(C)ccc1C (stereo unspecified) | – | – | 39.6 | – | –
O=C(C(c1ccccc1)c1ccccc1)N1CCCc2ccccc21 | – | – | – | – | -61
O=C(COC(=O)c1cc[n+]([O-])cc1)Nc1ccc(SC(F)F)cc1 | -34 | – | – | – | –
COc1cc2ncc3c(-c4ccccc4)nn(CC(=O)NC4CCCCC4)c3c2cc1OC | – | – | – | – | ·
O=C(CCSc1ccccc1Cl)Nc1cccc([N+](=O)[O-])c1 | -35 | – | – | – | –
CCN(CC)CC(=O)Nc1cc(N(C)C)nc2ccccc12 | – | – | – | – | –
O=C(NC(c1ccc(F)cc1)c1cnccn1)C1CCN(CCOc2ccc(Cl)cc2Cl)CC1 (stereo unspecified) | · | · | – | · | -71
CCCN1CCN(CCCNC(=O)CCN2C(=O)COc3ccccc32)CC1 | – | – | – | – | –
O=c1cc(C(F)(F)F)[nH]c2c(C(F)(F)F)cccc12 | – | – | – | 32 | –
CC(C(=O)Nc1ccc(F)c(F)c1F)N(C)CC(=O)Nc1ccccc1Br (stereo unspecified) | -31 | – | – | – | –
CCOc1ccccc1CNC(=O)c1cc2c(=O)n(Cc3ccccc3)ccc2nc1C | – | – | – | – | ·
COc1ccc(-c2[nH]n(-c3ccc([N+](=O)[O-])cc3)c(=O)c2C=NCc2ccncc2)cc1 | -31.4 | – | – | – | –
CC(=O)Cc1nsc(NC(=O)c2ccc(-c3cc(C(F)(F)F)ccc3Cl)o2)n1 | -33 | – | – | – | –
O=C(NCc1ccc(F)cc1)c1ccc(Nc2nc3ccccc3n3nnnc23)cc1 | -30 | – | – | – | ·
COc1cccc(CNC(=O)c2ccc3c(c2)N(Cc2ccc(F)cc2Cl)C(=O)c2ccccc2S3)c1 | – | – | – | – | ·
SMILES | D1 antagonist | D1 potentiator | DRD3 agonist | D1 ag | DRD3 antagonist
CC(C)Oc1ccc(CN2CCC2(C)C(=O)Nc2cccc3cccnc23)cc1 (stereo unspecified) | · | · | – | · | -92.0
CC(CN1c2ccccc2Sc2cccnc21)N(C)C (stereo unspecified) | · | · | – | · | ·
CCOc1ccc(S(=O)(=O)N(C)c2ccc(OCC(=O)N3c4ccc(C)cc4C4CN(C)CCC43)cc2)cc1 (stereo unspecified) | -40.5 | – | – | – | –
CC1(C)CN=c2s/c(=C\c3ccc(Cl)cc3)c(=O)n2C1 | – | – | – | 33 | –
COc1ccc(NC(=O)CSc2nc3ccccc3n2CC(=O)NCc2ccc(F)cc2)cc1 | – | – | – | – | ·
COc1cc(C(=O)OCCN2CCCCC2)ccc1O | – | – | – | – | -58
CCOC(=O)c1cnc2c(C)c(Cl)ccc2c1Nc1ccc(S(=O)(=O)Nc2ncccn2)cc1 | -39 | – | · | – | ·
COC(=O)c1sc(S(=O)(=O)N2CCN(c3ccccc3F)CC2)c(C(=O)OC)c1C | · | · | – | · | –
O=C(CSc1nnc(CNC(=O)c2ccccc2)n1-c1cccc(Cl)c1)Nc1ccccc1F | – | – | – | – | ·
CCN(c1ccccc1)S(=O)(=O)c1ccc(C(=O)N(CCCN(C)C)c2nc3c(C)cccc3s2)cc1 | – | – | – | – | –
CCC(=O)N1CCc2cc(CNS(=O)(=O)c3ccc(C(C)C)cc3)ccc21 | – | – | – | – | ·
CC(C)c1ccc(Nc2c(-c3ccccn3)nc3ccccn23)cc1 | -34.0 | – | – | – | ·
CSc1ccccc1NC(=O)CSc1nnc(CNC(=O)c2ccccc2F)n1C | – | · | – | 48 | –
CCc1ccc(NC(=O)CN2C(=O)CC(c3ccccc3)Sc3ccccc32)cc1 (stereo unspecified) | – | – | – | – | ·
COC(=O)c1ccc(-n2nnc(-c3nsc(NC(=O)c4ccc(Cl)cc4)n3)c2C)cc1 | -55 | – | – | – | ·
CCN1CCN(CCCNC(=O)c2ccc(/C=C3/Sc4ccccc4N(Cc4ccccc4F)C3=O)cc2)CC1 | – | – | – | – | –
CS(=O)(=O)N1CCN(S(=O)(=O)c2ccccc2[N+](=O)[O-])CC1 | – | – | – | – | –
COc1cccc(-c2nn(C)c3sc(C(=O)N4CCN(c5cccc(C)c5)C(C)C4)cc23)c1 (stereo unspecified) | – | – | 48 | – | ·
O=C1N[C@H](Cc2ccccc2)COC(=O)[C@H](Cc2ccc(F)cc2)C/C=C\C[C@@H]1CC(=O)N(CCO)Cc1ccccc1 | · | · | – | · | -57
COc1ccc(OC)c(N=c2oc3cc(O)ccc3cc2C(N)=O)c1 | -36 | – | – | – | ?
CNc1nc(-c2ccc3c(c2)CCN3C(=O)CC(C)(C)C)c(C)s1 | -34.8 | – | – | – | –
Cc1cc(C)n(-c2nc3cc(Cl)c(Cl)cc3nc2Nc2c(C)cccc2C)n1 | – | – | – | – | ·
C/C(=N\NC(=O)c1ccc2c(c1)OCO2)c1ccc2c(c1)OCO2 | – | – | – | – | -54.6
CC(=O)C1=C(c2ccccc2)NC(=O)NC1c1ccccc1OCC(=O)Nc1ccccc1 (stereo unspecified) | – | – | – | – | –
CCCCC(=O)Nc1cc(-c2nc3cccnc3s2)ccc1C | – | – | – | – | ·
O=C(c1cccc(S(=O)(=O)N2CCOCC2)c1)N1CCC(Cc2ccccc2)CC1 | – | – | – | – | –
CNCCC(Oc1ccc(C(F)(F)F)cc1)c1ccccc1 (stereo unspecified) | · | · | · | 62 | ·
Cc1ccc(C)c(N2CCN(C(=O)C(Cc3ccccc3)n3cccc3)CC2)c1 (stereo unspecified) | -53 | · | – | – | –
CC(C)c1ccc(NC(=O)CSc2nc(=O)n(Cc3cccnc3)c3c2CCC3)cc1 | · | – | – | – | ·
Cn1c(=O)[nH]c(=O)c2c1nc(NN)n2CCOc1ccccc1 | – | – | – | – | –
